# ± gives the standard deviation.
# System: MILI (PIWIL2) piRISC loaded with L1MC piRNA (26 nt)
# Experiment: pre-steady-state target cleavage rate (min^-1); guide: L1MC piRNA 5'p-UAACUAAAUACUAUGCAAGCUGUAGG; MIWI and MILI are mouse PIWI proteins and EfPiwi is from a freshwater sponge; tags in brackets are library labels; higher = faster piRNA-guided slicing of the target
# Conditions: auxiliary factor: 500 nM mouse GTSF1
# Summary of the method: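 Active affinity-purified piRISC (1 nM) loaded with one synthetic guide was mixed with a transcribed, DNA-blocked target RNA library (0.1 nM), with or without 500 nM GTSF1 partner protein, in HEPES–potassium acetate buffer at 33 °C for 0–8 or 0–960 min. Uncleaved targets were sequenced, normalised to depth and to weakly complementary targets, and pooled across three trials, with k3 capped at 0.0001 min^-1. The pre-steady-state cleavage rate was determined with a burst-and-steady-state fit.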
row,Sequence,pre-steady-state target cleavage rate
1,UCCUGGAUGAGCUUGCAUAGUAUAUAGAUA,0.019 ± 0.0076
2,UCCUGGAUCAGCUUGCUUAGUAUUUAGAUA,0.15 ± 0.023
3,UCCUCCUACUCCUUGCAUAGUAUUUUCAAA,0.0534 ± 0.015
4,UCCUGGAACAGCUUGCAUAGUAAUUUCAAA,0.0786 ± 0.026
5,UCCUGGAUGUCGAAACAUAGUAUUUAGUUA,0.0131 ± 0.004
6,UCCUGGAACAGCUUGCAUAGUAUAUUCAAA,0.0758 ± 0.022
7,UCCUCCUACAGCUUGCAUUCUAUUUAGUAA,0.0535 ± 0.017
8,UCCUGGAUGUCCUUGCAUACUAAUUAGUUA,0.00561 ± 0.0042
9,UCCUGGAACAGCUUGCCAUAGUAUUUAGUUA,0.163 ± 0.018
10,UCCUGGAUGUGCUUGCAUAGAAUUUAGUAA,0.00482 ± 0.0043
11,UCCUGGAACAGGUUGCAUAGUAUUUACAAA,0.0582 ± 0.013
12,UCCUGGAUCAGCUUGCAUAGAAUUAAGUUA,0.0383 ± 0.011
13,UCCUGGAUGUCCUUGCAUAGUUUUUAGAUA,0.00584 ± 0.0044
14,UCCUGGAUGUCCAUGCAUAGUAUUUACUUA,0.0292 ± 0.0095
15,UCCUGGAUGUCGUUGCAUAGUAAUUAGUAA,0.0579 ± 0.013
16,UCCUGGAUGAGCUUGGAUUGUAUUUAGUUA,0.0185 ± 0.0063
17,UCCUGCUACAGCUUGCAUAGUAUUUAAUUA,0.126 ± 0.03

row,Sequence,pre-steady-state target cleavage rate
1,UCCUGGAUGUCGAAGCAUAGUAUAUUGUUA,0.00971 ± 0.0047
2,UCCUGGAUGUGCUUGCAAAGUAUUUAGAUA,0.0284 ± 0.008
3,UCCUGGAUCAGCUUGCAUAGUAUUAUCUAA,0.0859 ± 0.021
4,UCCUGGAACACCUUGCAUAGUAUUUAGUAA,0.17 ± 0.022
5,UCCUGGAUGUCCUUGCAUAGUAUUUACUAA,0.0464 ± 0.011
6,UCCUGGAUCAGCUUGCAUAUAUUUAGUUA,0.0263 ± 0.0067
7,UCCUCCUACAGGAAGCAUAGUAUUUAGAAA,0.107 ± 0.017
8,UCCUGGUACAGCUUGCAUAGAAUUUAGAUA,0.0253 ± 0.013
9,UCCUCCUACAGCUUGCAUAGAAUAUAGUUA,0.0822 ± 0.019
10,UCCUCCUACAGCUUGCAUAGUUAUUACAAA,0.0124 ± 0.0054
11,UCCUGCUACAGCUUGCUAUGUAUUUAGAAA,0.0133 ± 0.0063
12,UCCUGGAUCAGCUUGCAUACUAUUUUGUUA,0.0178 ± 0.0061
13,UCCUGGAUGUGCUUGCAAAGUAUUUUGUUA,0.0179 ± 0.0057
14,UCCUGGAUGUGCUUGGUUAGUAUUUAGAAA,0.00692 ± 0.0045
15,UCCUGGAUGUCCUUGCAUACUAUUUAGUAA,0.0148 ± 0.0062
16,UCCUGGAACAGCUUGCAUAGUAUUUACAAA,0.222 ± 0.048

# Same assay, conditions: auxiliary factor: none (no GTSF1)
row,Sequence,pre-steady-state target cleavage rate
1,UCCUGGAUGUCGAACGUAUGAUAUUAGUUA,< 0.0001
2,UCCUGGAUGUCGAACGUAAGUAUUUAUUUA,< 0.0001
3,UCCUGGAUGUCGAACCAAAGUAAUUAGUUA,< 0.0001
4,UCCUGGAUGUCGAUCCAUUGUAUUUAGUUA,< 0.0001
5,UCCUGGAUGUCGAACGAUAGUAUGUUAGUUA,< 0.0001
6,UCCUGGAUGUCGAACGAAAGUAUAUAGUUA,< 0.0001
7,UCCUGGAUGUCGAACGAAAGUAUUUAGUAA,< 0.0001

# — the supplement of paper PMC10338343
